# Laboratory results taken from PubChem BioAssay (NCATS).
# Values without a mark were called inactive. Results filed as inconclusive are left out. The source made the active and inactive calls. Calls follow the shape of the dose curve; as a rule, active = well fitted curve in the direction sought with a large enough effect; inconclusive = small, poorly fitted or top-dose-only effect, or another doubt; inactive = no such curve, though single readings can be large; an effect the other way counts as inactive or inconclusive.
# System: not listed separately
# Test: Cell Viability - LYMP2-024 (AID 988);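 also: cells exposed to compound for 24 hr at 37 °C; nearly all actives have a fitted effect of over 60% in size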; also: potency is read from the fitted curve at half-maximal effect;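 as to activity change, negative = cytotoxicity: plate controls were DMSO only for no effect and 92 µM tetraoctylammonium bromide for full effect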
# Details: LYMP2-024 lymphoblastoid cell viability; series mostly up to 92.2 µM; activity change, negative = cytotoxicity: at the top concentration
# How it was run: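 ATP-based luminescence (CellTiter-Glo, 30 min RT) after 24 h compound exposure at 37 C of 2500 lymphoblastoid cells/well; decrease in ATP taken as cytotoxicity. qHTS concentration-response fitted to standard Hill equation for AC50.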
Structure (SMILES),"activity change, negative = cytotoxicity [%]",Potency
NC(=Nc1ccccc1)Nc1ccccc1,-12.5,
Nc1ncn([C@@H]2O[C@H](CO)[C@@H](O)[C@H]2O)c(=O)n1,,15.8 µM (active)
CCCCOCCOCCOCc1cc2c(cc1CCC)OCO2,-13.4,

# Target: Alpha-galactosidase A (Homo sapiens) (UniProt P06280)
# Sequence (P06280 whole entry, looked up): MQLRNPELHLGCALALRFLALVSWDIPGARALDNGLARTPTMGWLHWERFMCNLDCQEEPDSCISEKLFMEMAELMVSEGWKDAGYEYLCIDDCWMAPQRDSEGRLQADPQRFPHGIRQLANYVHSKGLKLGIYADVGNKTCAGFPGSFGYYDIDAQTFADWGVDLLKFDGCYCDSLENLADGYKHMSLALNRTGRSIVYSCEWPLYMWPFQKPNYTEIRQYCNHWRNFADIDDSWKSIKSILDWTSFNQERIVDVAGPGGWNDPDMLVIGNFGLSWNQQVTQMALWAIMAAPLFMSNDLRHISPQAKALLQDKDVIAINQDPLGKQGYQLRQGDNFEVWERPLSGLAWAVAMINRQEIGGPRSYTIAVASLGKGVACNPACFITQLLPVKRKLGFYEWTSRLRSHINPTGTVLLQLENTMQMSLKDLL
# Test: Counterscreen for Glucocerebrosidase Inhibitors: qHTS Assay for Human alpha-Galactosidase at pH 4.5 (AID 992); also: 0% is about no effect
# Details: purified enzyme, fluorogenic substrate; series mostly up to 76.9 µM; activity change, negative = inhibition: at the top concentration
# How it was run: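 Steps: enzyme (2 nM final), then compound across 0.7 nM to 77 uM, then 80 uM fluorogenic galactopyranoside substrate; incubate 20 min at room temperature; quench at pH 10; measure fluorescence at 365/440 nm.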
row,Structure (SMILES),"activity change, negative = inhibition [%]"
1,Brc1c(NC2=NCCN2)ccc2nccnc12,-2.73
2,C[N+](C)(C)CCOC(=O)CCC(=O)OCC[N+](C)(C)C,0.386
3,O=C1CC2(CCCC2)CC(=O)N1CCCCN1CCN(c2ncccn2)CC1,-0.44
4,CN(C)C(=O)Oc1cccc([N+](C)(C)C)c1,0.564
5,C[C@]12CCC(=O)C=C1CC[C@@H]1[C@@H]2C(=O)C[C@@]2(C)[C@H]1CC[C@]2(O)C(=O)CO,-0.888
6,CCc1cccc(N(C)C(N)=Nc2cccc3ccccc23)c1,-7.33
7,Nc1ncn([C@@H]2O[C@H](CO)[C@@H](O)[C@H]2O)c(=O)n1,-0.982
8,CCC(=O)c1ccc2c(c1)N(CCCN(C)C)c1ccccc1S2,-2.56
9,C[C@H](CS)C(=O)N1CCC[C@H]1C(=O)O,-0.323
10,C[n+]1cc2c3c(ccc2c2ccc4cc5c(cc4c21)OCO5)OCO3,-0.279
11,CNCCCN1c2ccccc2CCc2ccccc21,-1.63
12,CSc1ccc(C(=O)c2[nH]c(=O)[nH]c2C)cc1,-9.36
13,Cc1nc2c([nH]1)c(=O)n(C)c(=O)n2Cc1ccco1,2.17
14,C(=C\c1ccccc1)/CN1CCN(C(c2ccccc2)c2ccccc2)CC1,-2.82
15,CN(C)C(=O)Oc1ccc[n+](C)c1,-1.3
16,O=C(CCCN1CCC(O)(c2cccc(C(F)(F)F)c2)CC1)c1ccc(F)cc1,-5.75

# System: not listed separately
# Test: Cell Viability - LYMP1-002 - Assay at 40 hr (AID 994); also: nearly all actives have a fitted effect of over 60% in size; also: potency is read from the fitted curve at half-maximal effect;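 as to viability change, negative = cytotoxic: 0% = DMSO only and full inhibition = 92 µM tetraoctylammonium bromide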
# Details: LYMP1-002 lymphoblastoid cell viability; series mostly up to 92.2 µM; viability change, negative = cytotoxic: at the top concentration
# How it was run: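 qHTS cytotoxicity; 2500 cells/well, 5 hr 37 C settle, compound 40 hr 37 C. CellTiter-Glo, 30 min RT, luminescence (ATP). Concentration-response, Hill fit → AC50. Pos. ctrl tetraoctylammonium bromide.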
Structure (SMILES),"viability change, negative = cytotoxic [%]",Potency
NC(=Nc1ccccc1)Nc1ccccc1,-18.6,
Nc1ncn([C@@H]2O[C@H](CO)[C@@H](O)[C@H]2O)c(=O)n1,,15.8 µM (active)
CCCCOCCOCCOCc1cc2c(cc1CCC)OCO2,-1.06,

# Target: alpha-glucosidase (Oryza sativa, rice) (UniProt Q653V4)
# Test: Counterscreen for Glucocerebrosidase Inhibitors: qHTS Assay for Rice alpha-Glucosidase at pH 5.0 (AID 997);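 also: 0% = full activity with enzyme and -100% = basal without enzyme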
# Details: rice alpha-glucosidase enzyme activity; series mostly up to 76.9 µM; activity change, negative = inhibition: at the top concentration
# How it was run: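 Endpoint fluorogenic assay at pH 5.0: compounds (0.7 nM to 77 uM) titrated against 4 nM rice enzyme and 400 uM 4-MU-alpha-glucoside for 20 min at room temperature; NaOH/glycine stop, read ex 365/em 440 nm, Hill-fitted AC50.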
row,Structure (SMILES),"activity change, negative = inhibition [%]"
1,Brc1c(NC2=NCCN2)ccc2nccnc12,-4.05
2,C[N+](C)(C)CCOC(=O)CCC(=O)OCC[N+](C)(C)C,0.669
3,O=C1CC2(CCCC2)CC(=O)N1CCCCN1CCN(c2ncccn2)CC1,-2.04
4,CN(C)C(=O)Oc1cccc([N+](C)(C)C)c1,-6.35
5,C[C@]12CCC(=O)C=C1CC[C@@H]1[C@@H]2C(=O)C[C@@]2(C)[C@H]1CC[C@]2(O)C(=O)CO,-0.166
6,CCc1cccc(N(C)C(N)=Nc2cccc3ccccc23)c1,-7.15
7,Nc1ncn([C@@H]2O[C@H](CO)[C@@H](O)[C@H]2O)c(=O)n1,0.883
8,C[C@]12C=CC(=O)C=C1CC[C@H]1[C@@H]3C[C@@H](O)[C@](O)(C(=O)CO)[C@@]3(C)C[C@H](O)[C@@]12F,-2.77
9,CCC(=O)c1ccc2c(c1)N(CCCN(C)C)c1ccccc1S2,-3.15
10,C[C@H](CS)C(=O)N1CCC[C@H]1C(=O)O,-3.06
11,C[n+]1cc2c3c(ccc2c2ccc4cc5c(cc4c21)OCO5)OCO3,-1.05
12,CNCCCN1c2ccccc2CCc2ccccc21,2.34
13,CSc1ccc(C(=O)c2[nH]c(=O)[nH]c2C)cc1,-5.41
14,Cc1nc2c([nH]1)c(=O)n(C)c(=O)n2Cc1ccco1,0.8
15,C(=C\c1ccccc1)/CN1CCN(C(c2ccccc2)c2ccccc2)CC1,-1.02
16,CN(C)C(=O)Oc1ccc[n+](C)c1,0.967
17,O=C(CCCN1CCC(O)(c2cccc(C(F)(F)F)c2)CC1)c1ccc(F)cc1,-2.37
